MEKK2 mut-MEK5 = MEK5 binding signal on mutant MEKK2 PB1, primary screen, biochemical, multiplex bead flow cytometry, Alexa488-MEK5. Alexa488-MEK5 binding to MEKK2 mutant. 0.35% of 290,000 active. percent response, % at 10 µM; in the data active means percent response above about 24%, passing the limit was not always enough
ANO1 block = TMEM16A chloride channel inhibitors, primary screen, cell-based, HTS; Anoctamin-1 (Mus musculus), Q8BHY3; normalized B-score (activity score, 25-100; higher = stronger inhibition) at 10 µM; 1.2% of 310,000 active; HEK293 TMEM16A/YFP iodide influx fluorescence, ionomycin; AID 588511, 2011;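 active means ratio plate-corrected score three or more library SD toward inhibition, starting fluorescence score within five deviations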;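 further: score derived from kinetic fluorescence span divided by baseline fluorescence per well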
Target sequence (Q8BHY3 whole entry, looked up): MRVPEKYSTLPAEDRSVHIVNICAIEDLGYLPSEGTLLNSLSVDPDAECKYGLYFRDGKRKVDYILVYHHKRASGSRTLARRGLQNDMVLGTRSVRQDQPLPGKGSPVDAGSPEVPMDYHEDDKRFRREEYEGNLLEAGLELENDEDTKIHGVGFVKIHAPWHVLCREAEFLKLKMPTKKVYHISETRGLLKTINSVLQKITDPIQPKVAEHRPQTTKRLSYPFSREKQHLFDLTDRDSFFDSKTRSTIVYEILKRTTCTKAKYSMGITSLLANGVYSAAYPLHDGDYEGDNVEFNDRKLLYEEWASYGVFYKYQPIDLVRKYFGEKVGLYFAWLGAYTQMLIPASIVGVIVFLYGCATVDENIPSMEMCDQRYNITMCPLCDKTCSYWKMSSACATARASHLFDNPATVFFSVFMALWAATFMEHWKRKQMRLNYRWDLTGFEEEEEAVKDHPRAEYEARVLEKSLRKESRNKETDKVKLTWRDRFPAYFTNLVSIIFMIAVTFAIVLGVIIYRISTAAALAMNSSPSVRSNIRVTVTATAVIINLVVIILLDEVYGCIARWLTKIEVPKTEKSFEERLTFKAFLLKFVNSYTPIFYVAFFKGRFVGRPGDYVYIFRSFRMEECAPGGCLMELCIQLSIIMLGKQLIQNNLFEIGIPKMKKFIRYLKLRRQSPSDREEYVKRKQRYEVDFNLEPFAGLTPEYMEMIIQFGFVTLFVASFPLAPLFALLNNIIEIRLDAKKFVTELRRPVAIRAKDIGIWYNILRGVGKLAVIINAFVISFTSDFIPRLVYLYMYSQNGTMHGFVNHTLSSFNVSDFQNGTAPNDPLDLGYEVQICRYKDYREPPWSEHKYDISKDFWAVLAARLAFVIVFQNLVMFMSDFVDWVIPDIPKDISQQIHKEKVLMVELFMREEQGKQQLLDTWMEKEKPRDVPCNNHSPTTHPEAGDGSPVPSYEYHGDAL
TMEM16A act = TMEM16A chloride channel activators or potentiators, primary screen, cell-based, HTS | Anoctamin-1 (Mus musculus), Q8BHY3 | HEK293 TMEM16A/YFP-H148Q/I152L, iodide quench fluorescence; hits give low values | B-score at 10 µM | 0.3% of 340,000 active | AID 623877, 2012;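 active means fluorescence-ratio B-score plate-corrected deviation score at least 3 library SD below zero, with starting fluorescence score within 5 deviations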;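 further: channel opened by trigger with iodide after compound preincubation; score built on the fluorescence ratio of max minus min over baseline; more negative score means more quench and so TMEM16A activation or potentiation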
NTR1 agonist = agonists of human NTR1, primary screen, imaging, U2OS cells, beta-arrestin-GFP, high content. Neurotensin receptor type 1 (Homo sapiens), P30989. NTR1-U2OS beta-arrestin-GFP spot imaging, agonist mode. activation, % at 20 µM. 0.17% of 330,000 active;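 active means activation at or above 40% of the spot to cytoplasm intensity ratio, with at least 20 cells analyzed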;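 further: 0% = DMSO without peptide and 100% = 100 nM NTR1 peptide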
MEKK3 PB1 HTS = modulators of MEKK3-MEK5 PB1 binding, primary screen, biochemical, wildtype MEKK3, multiplex bead flow cytometry, Alexa488-MEK5; bead-based flow cytometry, Alexa488-MEK5 binding to MEKK3; actives lie on both sides; 0 = blocked by unlabeled MEK5, 100 = vehicle; AID 1529, 2009; binding response (% of control), % at 10 µM; Mitogen-activated protein kinase kinase kinase 3 (Homo sapiens), Q99759; 1.4% of 290,000 active;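 active means binding response more than 3 SD above or below the average of its plate-row segment, actives on both sides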;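 further: Alexa488 bead fluorescence after subtracting the streptavidin-only scavenger bead signal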
MEKK2 WT-MEK5 = modulators of MEK5 binding to wildtype MEKK2, primary screen, biochemical, multiplex bead flow cytometry, Alexa488-MEK5. 1.1% of 290,000 active. Alexa488-MEK5 binding to MEKK2 WT; actives lie on both sides. binding response (% of control), % at 10 µM. Mitogen-activated protein kinase kinase kinase 2 (Homo sapiens), Q9Y2U5; in the data active means binding response below about 67% or above about 130%
TMEM16A reconf = TMEM16A chloride channel inhibitors, confirmation, cell-based, re-confirmation; shares compounds with ANO1 block; HEK293 TMEM16A/YFP-H148Q, iodide quench fluorescence; ionomycin added to raise cell calcium; inhibition, % at 10 µM; 39% of 2,300 active; AID 652189, 2013;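 active means mean duplicate percent inhibition, scaled so buffer wells are 0 and the reference blocker 100, over three buffer SD above buffer mean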
TMEM16A Ca cntr = calcium mobilization in TMEM16A/YFP HEK293 cells, confirmation, counter-screen for TMEM16A inhibitor project; shares compounds with ANO1 block; Fluo4 calcium mobilization; calcium response (% of ionomycin), % at 10 µM; 2% of 2,300 active;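 active means duplicate-averaged calcium signal over 20% of the ionomycin maximum, relative to buffer baseline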;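 further: each well's signal is peak minus trough fluorescence divided by its pre-addition baseline; 0% = buffer wells and 100% = ionomycin wells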
YFP-HEK293 quench = iodide YFP quench changes in parental YFP-HEK293, counter-screen for TMEM16A inhibitor project, cell-based | AID 652233, 2013 | shares compounds with ANO1 block | ionomycin | 2,300 tested, under 10 active | YFP ratio F(max-min)/F0 at 10 µM;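 active means yellow fluorescent protein signal ratio exceeding the buffer control mean by over 5 SD of those controls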;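 further: ratio is mean of duplicate wells from kinetic YFP trace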
ClC-1 rat inh = ClC-1 chloride channel inhibition, selectivity assay for TMEM16A inhibitor project, cell-based, voltage-dependent ClC-1; 2,300 tested, under 10 active; AID 652236, 2013; ratio percent, % at 10 µM; CHO ClC-1-YFP, iodide influx fluorescence quench; iodide control reads 0, buffer control 100; shares compounds with ANO1 block;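 active means duplicate-mean ratio percent above the mean of iodide-only control wells, which defines zero, plus 5 of their SD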;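 further: higher percent means stronger block of ClC-1 iodide influx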
The depositor's hits bear a star; i = inactive; nt = no result given. Rows were chosen to be rich in hits. Some 3.4% of all compounds tested hit in one or more screens of this group.

SMILES	MEKK2 mut-MEK5	ANO1 block	TMEM16A act	NTR1 agonist	MEKK3 PB1 HTS	MEKK2 WT-MEK5	TMEM16A reconf	TMEM16A Ca cntr	YFP-HEK293 quench	ClC-1 rat inh
Fc1ccc(-c2csc(N3CCC(c4ccccc4)C3)n2)cc1 (stereo unspecified)	nt	100*	i	0	nt	nt	i	i	-0.87	-10
COc1ccc(C(CCN2CCN(c3ccccc3)CC2)c2c(OC)cc(OC)c3c(-c4ccccc4)cc(=O)oc23)cc1 (stereo unspecified)	3	i	i	-2	70	77	nt	nt	nt	nt
CN(Cc1ccccc1)C(=O)c1[nH]cnc1C(=O)NCc1ccc(CNC(=O)OC(C)(C)C)cc1	nt	nt	i	1	nt	nt	nt	nt	nt	nt
Cn1nnnc1SCc1ccc(C(=O)Nc2nccs2)cc1	6	100*	i	4	104	107	i	i	-1	-4
Cc1cc(C(=O)CSc2n[nH]c(-c3ccccc3F)n2)c(C)n1Cc1cccs1	-6	100*	i	5	96	93	i	i	-1.1	-4
CCOC(=O)N1CCC(N(C(=O)Nc2ccc(Cl)c(Cl)c2)C(C)CC)CC1 (stereo unspecified)	-5	25*	i	4	100	102	i	i	-1.1	-11
CCc1ccc(OCc2ccc(C(=O)OC)o2)cc1	1	i	i	0	100	103	nt	nt	nt	nt
Cc1nn(C)c(Cl)c1CN1CCC(CO)(CC2CCCCO2)CC1 (stereo unspecified)	4	i	i	0	105	102	nt	nt	nt	nt
CCOC(=O)C1=C(CSc2nc3ccccc3s2)NC(=O)NC1c1ccc(OC)cc1 (stereo unspecified)	0	25*	i	4	102	95	i	i	-1.1	-16
Cc1ccc(C)c(S(=O)(=O)N2CCN(C(=O)C(C)Sc3ccccc3)CC2)c1 (stereo unspecified)	4	i	i	0	100	102	nt	nt	nt	nt
CC(C)CCN1CCN(Cc2coc3ccccc3c2=O)CC1CCO (stereo unspecified)	4	i	i	0	105	107	nt	nt	nt	nt
O=C(CP(=O)(c1ccccc1)c1ccccc1)Nc1nc2ccc(Cl)cc2s1	3	i	i	-1	101	96	nt	nt	nt	nt
O=C(COC(=O)CC1CCCC1)Nc1cccc(F)c1	nt	nt	i	0	nt	nt	nt	nt	nt	nt
Cc1ccc(NC(=O)c2ccc3c(c2)OCCO3)cc1S(=O)(=O)Nc1cccc(Cl)c1	4	100*	i	2	100	103	i	i	-1.3	-3
COCCSc1nnc(NC(=O)COC)s1	-5	i	i	2	98	101	nt	nt	nt	nt
COc1cc(C(=O)OCC(=O)N(C)C)cc(NC(=O)c2ccco2)c1OC	1	100*	i	1	102	98	i	i	-0.98	-8
COc1ccccc1CNC(=O)c1cc(C)nc2ccccc12	0	i	i	0	100	100	nt	nt	nt	nt
O=C(CNC(=O)Cc1ccccc1)NCc1cccc(C(F)(F)F)c1	-1	i	i	1	104	98	nt	nt	nt	nt
CCOc1ccccc1CNC(=O)CCn1ccc2cc(S(=O)(=O)N3CCCCC3)ccc21	3	i	i	2	101	101	nt	nt	nt	nt
CC1CCCCN1C(=O)c1cc(S(=O)(=O)N2CCCCC2)c[nH]1 (stereo unspecified)	-1	i	i	2	102	102	nt	nt	nt	nt
COc1ccc(-c2noc(CCC(=O)N(C)c3cccc(C)c3)n2)cc1	-10	i	i	1	78	85	nt	nt	nt	nt
O=C1C2C(c3ccccc3)CC=CC2[C@H](c2ccc(C(F)(F)F)cc2)N1Cc1ccccc1 (stereo partly specified)	4	25*	i	9	97	95	i	i	-1.1	-10
Cc1cccc(N2CCN(C(=O)CN3CCOc4ccccc43)CC2C)c1 (stereo unspecified)	1	25*	i	-3	100	106	i	i	-1.1	-12
CCOC(=O)C1CCN(C(=O)c2ccc3c(c2)NC(=O)/C(=C\c2cccc(C)c2)S3)CC1	-8	i	i	18	98	95	nt	nt	nt	nt
O=C(NNS(=O)(=O)c1ccccc1Cl)C1COc2ccccc2O1 (stereo unspecified)	nt	nt	i	0	nt	nt	nt	nt	nt	nt
SMILES	MEKK2 mut-MEK5	ANO1 block	TMEM16A act	NTR1 agonist	MEKK3 PB1 HTS	MEKK2 WT-MEK5	TMEM16A reconf	TMEM16A Ca cntr	YFP-HEK293 quench	ClC-1 rat inh
O=C(CSc1nnc(CNc2cccc(Cl)c2)o1)OC1CCCCC1	1	i	i	-1	103	106	nt	nt	nt	nt
CCCCN(C)S(=O)(=O)c1cc2c3c(c1)CCC(=O)N3CCC2	3	i	i	2	97	102	nt	nt	nt	nt
CN(C)c1nccc(N(Cc2ccccc2)Cc2ccccc2)c1C#N	-8	25*	i	4	92	96	i	i	-1.2	-8
Cc1ccc(OCc2cc(C(=O)N3CCN(CC(=O)NC(C)C)CC3)no2)cn1	0	i	i	-1	97	97	nt	nt	nt	nt
Cc1nnc(SCc2cnc(-c3ccc(C(C)C)cc3)s2)n1C	0	100*	i	3	101	107	24%*	i	-0.93	4
CC(C)NC(=O)C1CCN(c2ccc(S(=O)(=O)N3CCOCC3)cc2Cl)CC1	-2	i	i	0	93	96	nt	nt	nt	nt
CC1=CC(C)(C)N2C(=O)C3(SCC(=O)N3c3ccc(F)cc3)c3cc(C)cc1c32 (stereo unspecified)	-17	100*	i	26	76	74	20%*	i	-1.2	-8
